# NS1 function inh: influenza NS1 inhibition | AID 2326 | 0.4% of 270,000 active | Potency, µM (doses to about 46.1 µM), without a hit: top-dose activity, positive = more growth; calls by dose curve; further: potency means the concentration at half of the fitted maximal effect; actives are rising curves; nearly all actives have a fitted effect of over 50% in size
#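 Recovery from NS1-induced slow growth read by OD600 in budding yeast switched to galactose assay medium (pH 6.0, -URA) at 1:100 dilution. Compound 23 nl per well; the matching strain lacking NS1 serves as control.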
# Shiga inhibitor: inhibitors of Shiga toxin in Vero cells. Vero cells, Shiga toxin protein synthesis inhibition reporter. inhibition, % at 38.7 µM. 9.2% of 290,000 active; in the data active means inhibition mostly above about 28%, no sharp cut-off; inactive means mostly below about 43%; further: 0% is about no effect
# AmpC inh detg: AmpC beta-lactamase inhibition with detergent present; 0.041% of 370,000 active; AmpC hydrolysis of nitrocefin, absorbance 480 nm, 0.01% Triton; P00811; Potency, µM (titrated, usually from 114 µM), without a hit: at the highest dose activity change, negative = inhibition, most hits filed as inhibitors;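 further: potency means the concentration at half of the fitted maximal effect; 0% = no-compound wells and -100% = no-enzyme wells; nearly all actives have a fitted effect of over 25% in size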
# Target sequence (P00811 whole entry, looked up): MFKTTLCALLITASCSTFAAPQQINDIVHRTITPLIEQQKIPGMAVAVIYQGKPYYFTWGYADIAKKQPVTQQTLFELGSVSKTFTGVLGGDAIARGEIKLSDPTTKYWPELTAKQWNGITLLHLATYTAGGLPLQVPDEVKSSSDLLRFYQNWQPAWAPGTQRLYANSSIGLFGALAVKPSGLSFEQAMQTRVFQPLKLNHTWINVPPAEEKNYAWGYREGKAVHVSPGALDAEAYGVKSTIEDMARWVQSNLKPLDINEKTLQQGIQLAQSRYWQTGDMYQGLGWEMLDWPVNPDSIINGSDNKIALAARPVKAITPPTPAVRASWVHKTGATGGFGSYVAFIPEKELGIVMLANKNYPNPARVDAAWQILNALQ
#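 AmpC (5.3 nM in the dispensed reagent) in 20 mM phosphate pH 7.0 with 0.01% (detergent screen) or 0.0001% Triton X-100 was preincubated with compounds for 15 min at room temperature. Nitrocefin was then added from an 800 uM solution, and hydrolysis was followed at 480 nm.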
# Cycloheximide cs: affects cycloheximide protein synthesis inhibition readout, counter-screen | max response, % | AID 2314 | cell reporter, cycloheximide protein synthesis inhibition counterscreen | 12% of 300,000 active; in the data active means max response mostly above about 13%, no sharp cut-off; inactive means mostly below about 14%; further: read at 38.3 µM for the half of the compounds with a filed dose; 0% is about no effect
# AmpC no deterg: blocks E. coli AmpC beta-lactamase in detergent-free assay | AID 485341 | AmpC nitrocefin hydrolysis, absorbance 480 nm, 0.0001% Triton | 0.52% of 330,000 active | P00811 | Potency, µM (titrated, usually from 57.1 µM), for inactives: at the highest dose activity change, negative = inhibition, hits mostly inhibitors;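 further: potency means the concentration at half of the fitted maximal effect; plate controls were no compound for no effect and no enzyme for full effect; nearly all actives have a fitted effect of over 20% in size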
#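 20 mM phosphate pH 7.0 + 0.01% (detergent screen) or 0.0001% Triton X-100; 5.3 nM AmpC reagent; cpd preinc 15 min RT; nitrocefin (800 uM stock) to start; A480 q20 s × 4 min; Activity was normalised to no-enzyme and no-compound control wells.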
# An asterisk follows results filed as active; i = inactive; ? = inconclusive; . = no result shown. Many of the other results were omitted from the sample, so hits are more common in it than they were. Unless noted, the call rests on the fitted dose curve; in most records, active means well fitted curve in the direction sought with a large enough effect; inconclusive means small, poorly fitted or top-dose-only effect, or another doubt; inactive means no such curve, though single readings can be large; an effect the other way counts as inactive or inconclusive.
SMILES,NS1 function inh,Shiga inhibitor,AmpC inh detg,Cycloheximide cs,AmpC no deterg
Cn1cc(C(=O)c2ccccc2)cc1-c1nc2ccccc2n1C,-92%,31,-3%,13*,-16%
O=C(CCCOc1ccccc1)N1CCN(c2ccccc2)CC1,-48%,35,?,22,48%
c1ccc2c(c1)Cn1c-2nc2ccccc21,-103%,62*,-9%,32*,-27%
FC(F)Sc1ccc(NC(=S)NC(c2ccccc2)c2ccccc2)cc1,.,4,10%,6,18µM*
Cn1nccc1C(=O)N/N=C/c1ccccc1[N+](=O)[O-],4%,80*,-2%,32*,3%
COc1ccc(C(=O)OCC(=O)c2ccc(F)cc2)cc1OC,.,.,.,.,58%
CC(C)(C)c1ccc(C(=O)Nc2sc3c(c2C(=O)O)CCC3)cc1,0%,20,?,8,-35%
O=C(Nc1nc(-c2ccccc2)ns1)c1cccs1,-87%,68*,-12%,28*,-38%
COc1ccc(NC(=O)CSc2ccc(C)cc2)cc1,14%,81*,-1%,33*,1%
Cn1c(O)c(N=Nc2ccccc2[N+](=O)[O-])c2ccccc21,7%,75*,?,31*,-22%
CCC1(c2ccccc2)NC(=O)N(CC(=O)Nc2ccc(S(=O)(=O)NC3=NCCCCC3)cc2)C1=O (configuration not stated),.,.,0%,.,-49%
Cc1cc(N/N=C/c2cccc(Cl)c2)nc(NCc2ccccc2)n1,-17%,31,?,23*,-23%
O=C(CNC(=O)c1ccc(Cl)cc1)OCCCOC(=O)CNC(=O)c1ccc(Cl)cc1,-4%,31,0%,4,22%
COc1ccc(CCNC(=O)COC(=O)c2cc(Cl)nc(Cl)c2)cc1,.,.,.,.,-18%
CC(C)c1ccccc1NC(=O)CN(c1ccccc1)S(=O)(=O)N(C)C,.,.,27%,.,.
Cn1cc(/C=N/NC(N)=S)c2ccccc21,4%,15,-7%,14,-44%
Brc1ccccc1-c1nnc(COc2ncnc3c2cnn3-c2ccccc2)o1,-19%,9,-17%,7,-18%
COc1cccc(NC(=O)CSCc2cc(=O)c3ccc(C)c(C)c3[nH]2)c1,.,.,5%,.,.
CCC[C@@H]1CCCO[C@@](C(=O)NCc2cc(C)n(C)n2)(C(F)(F)F)C1,.,-4,.,5,.
CS(=O)(=O)c1ccc(Cl)c(NC(=O)CCl)c1,.,3,3%,13,-14%
CCOc1ccccc1NC(=O)c1cc2c(=O)n(Cc3cccnc3)ccc2nc1C,.,.,-4%,.,.
COc1ccc(NC(=S)N/C(=N/S(=O)(=O)c2ccc(C)cc2)c2ccccc2)cc1,-5%,61*,0%,34*,-28%
CCC(CC)C(=O)Nc1cc(-c2cccc(C)c2)nn1-c1ccccc1,.,.,-3%,.,.
C/C(=N/OCc1ccc(Br)cc1)c1ccccn1,.,60*,?,26*,-23%
CS(=O)(=O)O[C@H]1CN2CCC1CC2,-4%,.,.,.,.
SMILES,NS1 function inh,Shiga inhibitor,AmpC inh detg,Cycloheximide cs,AmpC no deterg
O=C1NC(=O)N(c2ccccc2)C(=O)/C1=C/c1ccc2c(c1)Cc1ccccc1-2,.,82,-2%,15,-22%
COc1ccc(N=C2C(=Nc3ccc(OC)cc3)N(c3ccccc3)C(=S)N2C(=O)c2ccc(Cl)cc2)cc1,15%,63*,-6%,43*,-22%
CC(C)C[C@H](N)C(=O)N[C@H](C(=O)N[C@@H](CCCN=C(N)N)C(=O)N[C@H](CS)C(=O)NCC(=O)N[C@@H](CCCCN)C(=O)N[C@@H](Cc1cnc[nH]1)C(=O)N[C@@H](CO)C(=O)N[C@@H](CCCN=C(N)N)C(=O)O)C(C)C,.,-5,.,-1,.
Cc1cc2c(cc1Cl)C(c1ccccc1C)CC(=O)O2 (configuration not stated),.,i,.,-8,.
CC(=O)c1ccc(-c2ccc(-c3cc(=O)oc4c(C(C)C)ccc(C)c34)cc2)cc1,.,i,.,14,-27%
O=C(NCC1CCCO1)c1ccc(C(=O)NCC2CCCO2)cc1 (configuration not stated),0%,-1,-1%,-2,-7%
Cn1cccc1/C=N/NC(=O)c1cccs1,-14%,74*,1%,42*,-9%
CCN(CC)C(=O)c1ccc(NC(=O)COc2ccccc2F)cc1,1%,76*,0%,22*,-3%
CN(C)C1=NCCN1CC1CCCCC1,.,.,-10%,.,-15%
NC(=O)c1ccsc1NC(=O)C1CCCCC1,-119%,22,?,0,-18%
COc1cccc(CC(=O)Nc2nc(C)cs2)c1,.,72*,5%,43*,-13%
COc1ccc(CNc2nc(-c3cccnc3)nn2S(C)(=O)=O)cc1,.,-7,-3%,0,6%
CCC(C)c1ccc(NC(=O)C/C(C)=N/NC(=O)c2cnccn2)cc1 (configuration not stated),18%,48*,-7%,24*,36%
CC#CCCCC(=O)Nc1cccc(C(=O)O)c1,17%,82*,?,25*,-18%
Cc1sc(N/N=C/c2cccnc2)nc1-c1ccccc1,11%,48*,3%,25*,23%
Cc1nn2c(-c3ccco3)ccnc2c1-c1ccc(Cl)cc1,.,.,1%,.,.
CC(C)c1ccc(NC(=O)C(c2ccccc2)N2CCOCC2)cc1 (configuration not stated),-48%,4,-13%,2,59%
CC(C)(C)c1ccc(NC(=O)COC(=O)C2=COCCO2)cc1,-13%,91,-7%,21*,-2%
Cc1ccc(/C=N/Nc2cccc3cccnc23)c(O)c1,3%,48,0%,28*,-36%
COc1ccc2[nH]c3c(c2c1)CCN1C(=O)C(CC(=O)NC/C=C(\C)CCC=C(C)C)C[C@H](C(=O)N(C(C)C)C(C)C)[C@@]31C (some centres not stated),.,.,.,.,8%
COc1cc(Cl)ccc1OCc1cc(C(=O)N2CCCCCC2)no1,-33%,74*,2%,32*,50%
CCCCn1c(N)c(N(CCOC)C(=O)CSc2nnc(-c3ccco3)n2CC)c(=O)[nH]c1=O,.,.,.,.,-20%
COc1ccc(-n2c(=O)cc(N3CCc4ccccc43)[nH]c2=O)cc1,-1%,-3,1%,-1,-20%

# Source: PubChem (National Center for Advancing Translational Sciences (NCATS))
